Drawing on PubChem BioAssay (NCATS), this text covers Potency for 39 compounds.

Inconclusive results are not listed. Where a call stands in place of a potency, no number is given. The source made the active and inactive calls. The call rests on the fitted dose curve; in most records, active means well fitted inhibition curve with a large enough effect; inconclusive means small, poorly fitted or top-dose-only effect; inactive means flat fitted curve, though single readings scatter.

Calcium and integrin-binding protein 1 (Homo sapiens), sequence (Q99828 whole entry, looked up): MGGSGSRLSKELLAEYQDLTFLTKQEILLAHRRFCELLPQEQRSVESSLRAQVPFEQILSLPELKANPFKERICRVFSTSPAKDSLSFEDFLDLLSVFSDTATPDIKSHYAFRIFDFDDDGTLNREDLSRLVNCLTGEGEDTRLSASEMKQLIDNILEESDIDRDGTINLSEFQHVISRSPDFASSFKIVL

This test has as its target Calcium and integrin-binding protein 1 (Homo sapiens) (UniProt Q99828). Kind of test: Primary qHTS for Identification of Calcium Integrin Binding Protein 1 (CIB1) Competitor (AID 1508620). Further: top concentration of the series differs between compounds. As to conditions: CIB1-GST / FITC-alphaIIb peptide fluorescence polarization; series mostly up to 114 µM. In outline: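 Fluorescence polarization competition: GST-tagged CIB1 (1 uM final) preincubated with compound 15 min at room temperature, then FITC-labelled alphaIIb peptide (100 nM final) added. After 15 min at room temperature, polarization read at Ex 480/Em 540.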
`Cc1cc(-c2cc(OC(=O)c3ccccc3)ccc2Cl)cc2nnc(Nc3ccc(OCCN4CCCC4)cc3)nc12`: the Potency result was “inactive”.

As for `O=C(O)CCc1nccc2c1[nH]c1ccccc12`, the Potency result is “inactive”.

With `C=C1C(=O)O[C@@H]2/C=C(\CO)CC/C=C(/C=O)C[C@H](O)[C@@H]12`, the Potency entry was “inactive”.

Regarding `O=C(NCCCc1ccccc1)c1cccc(-c2cc(O)c3ncccc3c2)c1`, the Potency result is “inactive”.

As to `COc1cc2c(cc1NS(=O)(=O)c1ccc(Br)cc1C)n(C)c(=O)n2C`, the Potency entry was “inactive”.

Take `CC1CCCC(O)CC(=O)c2c(O)cc(O)cc2CC(=O)O1` (centres undefined): the Potency result is “inactive”.

Take `C/C=C(/C)C(=O)O[C@H]1C=C(CO)C(=O)[C@H](OC(=O)/C(C)=C/CO)[C@H]1C(C)C`: the Potency result was “inactive”.

As to `C=C1C(=O)OC2CC(C)C(CCC(C)=O)=CCC12` (centres undefined), the Potency result is “inactive”.

With `NS(=O)(=O)c1ccc(NC(=O)Nc2ccc(F)cc2)cc1`, the Potency entry is “inactive”.

On to `CCC/C=C/C=C/C1CC(O)C2(O)C(=O)OCC12` (centres undefined), for which the Potency result was “inactive”.

`CN1CCN(c2ccc(-c3cccc(CN4CCOCC4)c3)cc2NC(=O)c2c[nH]c(=O)cc2C(F)(F)F)CC1`: the Potency entry was “inactive”.

With `COc1ccc2nccc(C(=O)CC[C@@H]3CCN(CC#Cc4cc(F)cc(F)c4F)C[C@@H]3C(=O)O)c2c1`, the Potency entry is “inactive”.

For the compound `COc1cccc(-c2cc(F)ccc2C2Cc3nc(N)nc(C)c3C(=O)N2)n1` (centres undefined), the Potency result is “inactive”.

Consider `CC(O)C(C)n1ncn(-c2ccc(N3CCN(c4ccc(OCC5COC(Cn6cncn6)(c6ccc(Cl)cc6Cl)O5)cc4)CC3)cc2)c1=O` (centres undefined), for which the Potency result was “inactive”.

In the case of `CN(C)CCn1cc(-c2ccc(F)cc2)c(-n2cccc2)n1`, the Potency result is “inactive”.

`C=C1C(=O)O[C@@H]2/C=C(\C)CC/C=C(\C)CC[C@@H]12`: the Potency result is “inactive”.

As to `CCOc1ccc(-n2c([C@@H](C)N(Cc3cccnc3)C(=O)Cc3ccc(OC(F)(F)F)cc3)nc3ncccc3c2=O)cc1`, the Potency entry is “inactive”.

With `C=C(C)C1CCC2(C(=O)O)CCC3(C)C(CCC4C5(C)C(C=O)C(O)C(C)(C)C5CCC43C)C12` (centres undefined), the Potency result is “inactive”.

On to `CC12CCC3C1C(c1c(cc(O)c(C(=O)c4ccccc4)c1O)O2)C3(C)C` (centres undefined), for which the Potency result is “inactive”.

Turning to `Nc1nc2c(s1)CCN(Cc1ccc(Cl)cc1)CC2`, the Potency entry is “inactive”.

With `O=C(Nc1ccn(Cc2ccc(O)cc2C(F)(F)F)n1)c1c(F)cccc1F`, the Potency result is “inactive”.

Consider `CC(=O)O[C@H]1CC(C)(C)CC2[C@]13CO[C@@]21CCC2[C@@]4(C)CC[C@H](O[C@@H]5OC[C@H](O[C@@H]6O[C@H](CO)[C@@H](O)[C@H](O)[C@H]6O[C@@H]6OC[C@@H](O)[C@H](O)[C@H]6O)[C@H](O)[C@H]5O[C@@H]5O[C@H](CO)[C@@H](O)[C@H](O)[C@H]5O)[C@@](C)(CO)C4CC[C@@]2(C)[C@]1(C)C[C@H]3O` (some centres undefined), for which the Potency entry is “inactive”.

Turning to `CC1=CC2/C=C(\C)CCC(O)C(=O)C(O)CC(=O)C23C(=O)NC(CC(C)C)C3C1C` (centres undefined), the Potency entry is “inactive”.

Regarding `C=C[C@](C)(O)CC[C@H]1C(C)=CC(=O)[C@H]2C(C)(C)CCC[C@]12C`, the Potency result was “inactive”.

Turning to `Cc1ccnc(NC(=O)C(C)c2cccc(C(=O)c3ccccc3)c2)c1` (centres undefined), the Potency result was “inactive”.

`CO[C@@H]1[C@H](O)CCC2(CO2)[C@H]1[C@@]1(C)O[C@@H]1CC=C(C)C` (some centres undefined): the Potency entry was “inactive”.

As for `CC(C)CCNC(=O)c1ccc2c(c1)nc(Nc1n[nH]c3ccc(-c4ccccc4OC(F)(F)F)cc13)n2C1CCC(O)CC1` (centres undefined), the Potency entry was “inactive”.

For the compound `CCC(CC)Nc1nc(C)c(-c2ccc(OC(F)(F)F)cc2OC)nc1OC`, the Potency entry is “inactive”.

In the case of `CC(=O)OC(C)(C)/C=C/C(=O)[C@](C)(O)[C@H]1C(O)C[C@@]2(C)[C@@H]3CC=C4[C@@H](C=C(O[C@@H]5O[C@H](CO)[C@@H](O)[C@H](O)[C@H]5O)C(=O)C4(C)C)[C@]3(C)C(=O)C[C@]12C` (some centres undefined), the Potency result is “inactive”.

Take `COC(CCc1ccc(O)cc1)CC(=O)CCc1ccc(O)cc1` (centres undefined): the Potency entry is “inactive”.

For the compound `Nc1nc2c(c(N3CC[C@@H](N)C3)n1)CCCc1ccccc1-2`, the Potency result is “inactive”.

Regarding `COc1ccc(C2Oc3c(OC)cc(CCCO)cc3C2COC2OC(CO)C(O)C(O)C2O)cc1OC` (centres undefined), the Potency result was “inactive”.

For `Cc1c[nH]c2ncnc(N3CCC(CN)(C(=O)Nc4cccc(OC(=O)N(C)C)c4)CC3)c12`, the Potency entry was “inactive”.

`CC(C)(C)c1ccc(NC(=O)N2CCN(c3ncccc3Cl)CC2)cc1`: the Potency entry is “inactive”.

Regarding `Cc1nc(Nc2cnn(C3CCNCC3)c2)nc2c1N(C)C(=O)c1cc3ccccc3cc1N2C`, the Potency entry is “inactive”.

Regarding `COc1ccc(NC(=O)C2C[C@H](C)CC[C@H]2C(C)C)cc1` (some centres undefined), the Potency result was “inactive”.

Regarding `COC1C(OC(=O)/C=C/C=C/C=C/C=C/C(=O)O)CCC2(CO2)C1C1(C)OC1CC=C(C)C` (centres undefined), the Potency result is “inactive”.

In the case of `C/C=C(/C)C(=O)OC1C=C2C3C(C)C(C)C(OC(=O)C(C)C(C)O)CC3(C)CCC2(C)C2(C)CC(OC(C)=O)C3C(C)(C)C(O)C(=O)CC3(C)C12` (centres undefined), the Potency result is “inactive”.

As to `CC(C)=CCC/C(C)=C/COCC1OC(n2ccc(=O)[nH]c2=O)C(O)C1O` (centres undefined), the Potency result is “inactive”.
